# Values joined by “and” are separate entries in the source; they are usually repeats but may differ in a detail not shown here. Equal values may be shown once. Compounds without any hit were thinned out: in the full panel of roughly 83,000, 20% have a hit.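 Activity criterion: percent growth below 10, measured after cells in 96-well plates were exposed to a single compound concentration for 48 hours.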 Active and inactive are the calls of the source.
# Test system: MDA-MB-468 breast
# Assay: NCI-60 one-dose screen, 48 h (100 = growth as untreated, 0 = no growth, -100 = all killed)
# Conditions: 10 µM unless noted
row,SMILES,growth
1,CN1CC2CCC(C1)C2=O,106% (inactive)
2,O=C(O)c1cc([N+](=O)[O-])cc([N+](=O)[O-])c1,103% (inactive)
3,CCCCCCC(=O)NC1=C(N2CC2)C(=O)C(NC(=O)CCCCCC)=C(N2CC2)C1=O,23.2% (inactive)
4,Nc1ccc(P(=O)(O)O)cc1,104% (inactive) and 92.6% (inactive)
5,CC(C)(NC(=O)O[C@@H]1CN2CCC1CC2)c1csc(-c2ccc(F)cc2)n1,85.2% (inactive)
6,c1ccc(CSC(c2ccccc2)c2ccccc2)cc1,124% (inactive)
7,O=C(CC1(O)C(=O)N(Cc2ccccc2)c2ccc(Br)cc21)c1ccc(C(=O)NCC2CCC3(CC2)OOC2(CCCCC2)OO3)cc1 (centres undefined),27.9% (inactive)
8,O=c1[nH]c2ccc([N+](=O)[O-])cc2c(=O)o1,108% (inactive)
9,CC1CN1CCCCN1CC1C (centres undefined),101% (inactive)
10,C[C@]12CC[C@H]3[C@@H](C[C@@H]4SC(Nc5ccccc5)=N[C@@]45C/C(=N/O)CC[C@]35C)[C@@H]1CCC2=O,59.9% (inactive)
11,O=C(O)CC(Br)C(=O)CBr (centres undefined),105% (inactive)
12,ClCCN(CCCl)c1ccc(/C=C\c2ccnc3ccccc23)cc1,46.1% (inactive)
13,CC12CCC3C(CC=C4CC(O)CCC43C)C1C/C(=C\N1CCOCC1)C2=O (centres undefined),106% (inactive)
14,CC1=C(CN)C2=C(C)C3(CC3)[C@@](C)(O)C(=O)C2=C1,73.2% (inactive)
15,COc1ccc(S(=O)(=O)Nc2c(/C=C\c3cc(OC)c(OC)c(OC)c3)ccc(OC)c2O)cc1OC,14.1% (inactive)
16,C[C@]12CCc3sc(-c4ccc(Cl)cc4)nc3C1=CC[C@@H]1[C@@H]2CC[C@]2(C)C(=O)CC[C@@H]12,55.5% (inactive)
17,Cn1cc(C2=C(c3cn(C4CCN(Cc5ccccn5)CC4)c4ccccc34)C(=O)NC2=O)c2ccccc21,119% (inactive)
18,CC[C@H](C)[C@H](NC(=O)CN(C)C)C(=O)N(C)[C@H](C[C@@H](OC(C)=O)c1nc(C(=O)NC23CC(C(=O)OC)(C2)C3)cs1)C(C)C,-14.9% (active)
19,Nc1nnnc2nc[nH]c12,-11.9% (active)
20,Cc1cc(Br)c([N+](=O)[O-])cc1[N+](=O)[O-],58.4% (inactive)
21,Clc1ccc(COC(Cn2ccnc2)c2ccc(Cl)cc2Cl)cc1 (centres undefined),39.7% (inactive)
22,CCN(CC)CCOc1c(C(C)C)cccc1C(C)C,88.1% (inactive)
23,CC1COC(=O)C1 (centres undefined),106% (inactive)
24,COc1ccc(C(=O)c2ccc([As]=O)cc2)cc1 (centres undefined),-74.8% (active)

# Reference: PubChem BioAssay (NCI)
